Assay results reported in PubChem BioAssay AID485364 (National Center for Advancing Translational Sciences (NCATS), 2010).
Among all 360,000 compounds or so, about 11,000 (3.1%) were called active. Where a call stands in place of a potency, no number is given. About 4% were inconclusive and are not listed. Calls follow the shape of the dose curve; as a rule, active = well fitted inhibition curve with a large enough effect; inconclusive = small, poorly fitted or top-dose-only effect; inactive = no such curve, though single readings can be large or run the other way. The sample as a whole holds a higher share of actives than the screen did.

These compounds were tested against Schistosoma mansoni thioredoxin glutathione reductase (TGR) (UniProt Q962Y6) (assay: qHTS Assay for the Inhibitors of Schistosoma Mansoni Peroxiredoxins). Settings: purified TGR, DTNB reduction, TNB absorbance 405 nm; series mostly up to 114 µM.
Outline: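 TGR 20 nM + NADPH 100 uM (dispensed conc.), cpd preinc 15 min RT; start with NADPH (500 uM addition) then DTNB (15 mM addition). Kinetic TNB absorbance, 405 nm filter. Four-parameter Hill fit across titration.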
Also: nearly all actives have a fitted effect of over 60% in size.
Potency is read from the fitted curve at half-maximal effect.

| SMILES | Potency |
| --- | --- |
| CCC1(CC)Cc2ccccc2-c2nc(CCl)[nH]c(=O)c21 | 3.16 µM (active) |
| Cc1ccc(NN=Nc2nc3c([nH]2)c(=O)n(C)c(=O)n3C)cc1 | 56.2 µM (active) |
| CC1CCN(C(=O)COC(=O)CCC(=O)c2cccs2)CC1 | inactive |
| Cc1ccc(CN2COc3cc(C)c4c(oc(=O)c5ccccc54)c3C2)cc1 | inactive |
| O=C1C2C3C=CC(C4CC34)C2C(=O)N1/N=C/c1ccc(-c2ccccc2[N+](=O)[O-])o1 (stereo not given) | inactive |
| Cc1ccc(C(=O)COC(=O)C(Cc2c[nH]c3ccccc23)NC(=O)c2ccc(Br)cc2)cc1 (stereo not given) | inactive |
| COc1ccccc1CCNC(=O)C(=O)NCCC1CCCCN1S(=O)(=O)c1cccs1 (stereo not given) | inactive |
| CN(c1ccccc1)S(=O)(=O)c1ccc(Cl)c(C(=O)OCC(=O)NCc2ccco2)c1 | 22.4 µM (active) |
| Cc1ccc(N2CC(c3nnc(Cc4ccccc4Cl)o3)CC2=O)cc1 (stereo not given) | inactive |
| CCN1CCN(c2ncc3c(n2)CC(c2ccccc2O)CC3=O)CC1 (stereo not given) | inactive |
| CCOc1ccc(CCNC(=O)c2csc3c2CCCCC3)cc1 | inactive |
| CN(Cc1ccccc1)S(=O)(=O)c1ccc(F)c(C(=O)Nc2cccc(Cl)c2Cl)c1 | inactive |
| CCN(CC(=O)Nc1ccc(Cl)c(S(=O)(=O)N(C)C)c1)Cc1nc2ccccc2c(=O)[nH]1 | 39.8 µM (active) |
| N#Cc1c(N)n(CCOC(=O)c2ccc(Cl)cc2)c2nc3ccccc3nc12 | inactive |
| c1ccc(C2c3[nH]c4ccccc4c3CCN2Cc2cccn2-c2cccnc2)nc1 (stereo not given) | 15.8 µM (active) |
| Cc1cc(=O)n(CC(=O)Nc2cccc([N+](=O)[O-])c2)c(-n2nc(C)cc2C)n1 | inactive |
| Cc1ccc(CNC(=O)CCCNC(=O)c2ccc(Cl)cc2)n1C | 25.1 µM (active) |
| COc1ccc(CC(=O)N2CC(=O)Nc3ccc(Br)cc3C2c2ccc(F)cc2)cc1OC (stereo not given) | inactive |
| COCC(C)n1c(C)cc(C(=O)COc2ccc(C)nc2[N+](=O)[O-])c1C (stereo not given) | inactive |
| Cc1cccc(-n2c(O)c(C=NC34CN5CN(CN(C5)C3)C4)c(=O)[nH]c2=O)c1 | 7.94 µM (active) |

| SMILES | Potency |
| --- | --- |
| COc1cc(C(=O)NCCS(=O)(=O)N2CCN(c3ccccc3)CC2)cc(OC)c1OC | inactive |
| CCOC(=O)c1cccc(NS(=O)(=O)c2cn(C)c(C)n2)c1 | inactive |
| CC(=O)Nc1c(C)nn(-c2ccccc2)c1N1CCC(C(=O)Nc2cc(Cl)ccc2C)CC1 | inactive |
| O=C(Nc1c(C(=O)N2CCN(c3ccc(F)cc3)CC2)oc2ccccc12)c1ccco1 | inactive |
| Cc1ccc(/C=C(\C#N)C(=O)Nc2cccc3ncccc23)o1 | 20 µM (active) |
| CCc1nc2nc(C)cc(Nc3ccc(F)c(Cl)c3)n2n1 | inactive |
| CC(C)CC(NS(=O)(=O)c1ccc2c(c1)oc(=O)n2C)C(=O)NCc1ccccc1Cl (stereo not given) | inactive |
| O=c1oc(-c2ccco2)nc2sc3c(c12)CCCCC3 | inactive |
| Cc1ccc(CNC(=O)CSc2c(C)cnc3c2c(=O)n(C)c(=O)n3C)cc1 | inactive |
| O=C(/C=C/c1ccccc1)N1CCN(Cc2cc(=O)n3nc(-c4ccccc4F)sc3n2)CC1 | inactive |
| O=C(CCn1c(=O)c2sccc2n(Cc2ccc(F)cc2)c1=O)NCc1ccc2c(c1)OCO2 | inactive |
| CCOC(=O)c1c(S(=O)(=O)N2CCCC(C(=O)NCc3ccc(F)cc3)C2)c(C)n(CC)c1C (stereo not given) | inactive |
| COC(=O)C1=C(C)NC(=O)/C1=C/c1ccc(CNS(=O)(=O)c2ccc(C)cc2)o1 | 22.4 µM (active) |
| COc1ccc(N2CCN(Cc3nc4c(c(=O)[nH]c(=O)n4C)n3Cc3ccc(Cl)cc3)CC2)cc1 | inactive |
| O=C(CSc1ccccc1)Nc1ccc(C(=O)Nc2cccc(O)c2)cc1 | inactive |
| CC1=C(C(=O)OCc2ccc(C)cc2)C(c2c(Cl)cccc2Cl)CC(=O)N1 (stereo not given) | inactive |
| CCCCNc1ccc(-c2nc(-c3ccncc3)no2)cc1[N+](=O)[O-] | inactive |
| COc1cc([N+](=O)[O-])ccc1NC(=O)COC(=O)CCOc1ccc(C)cc1 | 35.5 µM (active) |
| COc1ccc(Nc2ncc3c(n2)CCN(C(=O)OC(C)(C)C)C3)cc1 | inactive |
| Cc1cccc(OCCSc2nc3ccc(NC(=O)COc4ccccc4C)cc3s2)c1 | inactive |

| SMILES | Potency |
| --- | --- |
| CSc1oc(-c2cccs2)nc1S(=O)(=O)c1ccc(Br)cc1 | inactive |
| COc1ccc(N2C(=O)CNC2=S)cc1 | inactive |
| CCOC(=O)c1ccc(N2C(=O)c3[nH]nc(-c4ccccc4)c3C2c2ccc(C(C)C)cc2)cc1 (stereo not given) | inactive |
| COc1ccc(-c2cc(C(F)(F)F)nc(SCC(=O)N(C)Cc3ccccc3)n2)cc1OC | inactive |
| CCc1ccc(NC(=O)C2CCCN2S(=O)(=O)c2ccc3nc(-c4ccccc4)[nH]c3c2)cc1 (stereo not given) | inactive |
| CC1CCCN(CC(O)COCc2ccccc2)C1 (stereo not given) | inactive |
| CCN(CC)c1ccc(NS(=O)(=O)c2cc(-c3cc(C)no3)ccc2C)c(C)c1 | inactive |
| COc1ccc(S(=O)(=O)N(CC(=O)NCc2ccco2)c2ccc(F)cc2)cc1 | inactive |
| CC(=O)Nc1ccc(S(=O)(=O)N2CCn3cccc3C2C)cc1 (stereo not given) | 44.7 µM (active) |
| C=CCc1c(C)nc2cc(-c3ccccc3)[nH]n2c1=O | inactive |
| CCOC(=O)CN1C(C(=O)c2ccccc2)=C(OC(=O)C(C)(C)C)c2ccccc2S1(=O)=O | inactive |
| C/C(=N/Nc1nc(-c2ccccc2)c(CC(=O)O)s1)c1ccccc1 | 0.316 µM (active) |
| Cc1ccc(Cl)cc1N1CCN(C(=O)c2cn(C)c3ccc(S(=O)(=O)N(C)C4CCCCC4)cc3c2=O)CC1 | inactive |
| CCOC(=O)C(=O)C1C(=O)Nc2ccccc21 (stereo not given) | 28.2 µM (active) |
| CCN(CC(=O)Nc1c(F)cccc1F)C(=O)c1ccc(Sc2nncn2C)c([N+](=O)[O-])c1 | inactive |
| COc1cc(OC)cc(-c2nc3nc(C)c(CCC(=O)Nc4ccccc4)c(C)n3n2)c1 | inactive |
| CCOc1cccc(CNC(=O)c2ccc(N3CCCC3)c(NC(=O)Nc3ccccc3CC)c2)c1 | inactive |
| O=C(Nc1ccccc1N1CCOCC1)c1ccncc1 | inactive |
| Cc1nnc(SCC(=O)NCc2ccccc2Cl)c2nn(-c3ccccc3)c(C)c12 | inactive |
| CCOC(=O)c1ccccc1NC(=O)c1sc2nc(-c3ccc(F)cc3)cn2c1C | inactive |
